The record followed here is PubChem BioAssay (NCATS).

Results filed as inconclusive are left out. Calls of active or inactive are those of the source. Calls come from the whole dose curve; as a rule, active = well fitted inhibition curve with a large enough effect in the signal ratio, with a control signal flat (not every such curve was filed as active); inconclusive = small, poorly fitted or top-dose-only effect, or effect the other way, or a change in a side signal; inactive = flat fitted curve, though single readings scatter; the % refers to the signal ratio.

Chain of Peroxisome proliferator-activated receptor gamma (Homo sapiens) (P37231 whole entry, looked up): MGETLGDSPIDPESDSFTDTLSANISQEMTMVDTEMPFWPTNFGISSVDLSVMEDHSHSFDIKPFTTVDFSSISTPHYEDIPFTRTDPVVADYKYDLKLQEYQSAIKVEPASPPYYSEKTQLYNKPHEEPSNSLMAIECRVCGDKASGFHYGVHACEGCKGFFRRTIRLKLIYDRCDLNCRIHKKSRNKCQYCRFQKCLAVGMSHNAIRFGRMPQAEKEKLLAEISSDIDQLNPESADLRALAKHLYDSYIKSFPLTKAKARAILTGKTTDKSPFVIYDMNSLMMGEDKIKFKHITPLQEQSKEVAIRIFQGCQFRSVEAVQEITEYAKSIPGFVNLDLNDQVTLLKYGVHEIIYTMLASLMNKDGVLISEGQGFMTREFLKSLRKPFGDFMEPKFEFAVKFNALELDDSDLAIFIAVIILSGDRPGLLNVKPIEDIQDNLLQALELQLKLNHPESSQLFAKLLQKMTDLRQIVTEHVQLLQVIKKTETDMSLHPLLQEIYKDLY

The assay has as its target Peroxisome proliferator-activated receptor gamma (Homo sapiens) (UniProt P37231). Put plainly: qHTS assay for small molecule antagonists of peroxisome proliferator-activated receptor gamma signaling (AID 588537).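 Note: reporter cells co-stimulated with 50 nM rosiglitazone agonist during compound treatment.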 The settings on record: HEK293 PPARg-UAS-bla, beta-lactamase ratio, antagonist mode; series mostly up to 76.8 µM. The text has this:
NIH Chemical Genomics Center [NCGC]
U.S. Environmental Protection Agency [EPA]
National Institutes of Environmental Health Sciences [NIEHS]
National Toxicology Program [NTP]
The Peroxisome proliferator-activated receptors (PPARs) are lipid-activated transcription factors of the nuclear receptor superfamily with three distinct subtypes namely PPAR alpha, PPAR delta (also called PPAR beta) and PPAR gamma. All these subtypes heterodimerizes with Retinoid X receptor (RXR) and these heterodimers regulate transcription of various genes. PPAR-gamma (glitazone receptor) ligands have been used in the treatment of type 2 diabetes and dyslipidaemia. It is involved in the regulation of glucose and lipid metabolism. PPAR-gamma activates certain genes like Paraoxonase 1 which is responsible for hydrolyzing organophosphates. PPAR-gamma ligands may also be therapeutically important in the treatment of coronary artery disease, obesity and cancer and atherosclerosis.
NCGC Assay Protocol Summary
Using a beta-lactamase reporter-gene under control of Peroxisome Proliferator-Activated-gamma (PPAR-gamma) response element, a cell-based assay [GeneBLAzer PPAR-gamma-UAS-bla assay developed by Invitrogen] was used to measure PPAR-gamma ligands signaling. GeneBLAzer PPAR-gamma-UAS-bla-HEK293 cells were used with assay medium containing 1% charcoal/dextran treated FBS. The assay was performed in clear bottom black Greiner 1536-well plates. Library compounds were measured for their ability to inhibit the reporter gene activity. Compounds were screened in a titration series in 1536-well format. The fluorescence intensity (405 nm excitation, 460/530 nm emission) was measured using an EnVision plate reader. Data was normalized relative to Rosiglitazone control (50 nM, 100%), and DMSO only wells (basal, 0%). Concentration-response titration points for each compound were fitted to the Hill equation yielding concentrations of half-maximal inhibition (IC50) and maximal response (efficacy) values.
qHTS protocol for PPAR-gamma beta-lactamase assay in antagonist mode
[Step] [Parameter] [Value] [Description]
1. Reagent; 5 uL; 3000 cells/well
2. Incubation; 37 C for 6-6.5 hrs
4. Controls (GW9662, PPAR-gamma antagonist); 23 nL,
5. Agonist (Stimulator); 1uL; Rosiglitazone at 50 nM (final) concentration
6. Incubation; 37 C for 16 hrs
7. Detection reagent; 1 uL of CCF4-dye
8. Incubation; RT for 2 hrs
9. Detection; Fluorescence; Envision plate reader
Regarding `NC(=O)c1cccc([N+](=O)[O-])c1`, the outcome was inactive.

Regarding `COC(=O)c1ccccc1`, the result was inactive. Then `Cc1ccc(CO)cc1`, with “inactive”. `O=C(O)c1c(Cl)cccc1Cl`: the result was inactive. Take `C(=C/c1ccccc1)/c1ccccc1`: the result was inactive. In the case of `C=C(C)C1CC=C(C)C(OC(C)=O)C1` (stereo not given), the outcome was inactive. `COCCOC(=O)c1ccccc1C(=O)OCCOC`: the outcome was inactive. For the compound `CC(=O)Nc1cccc(N)c1`, the outcome was inactive. The result for `CCCOCC(C)O` (stereo not given) reads “inactive”; that for `CNC(=O)c1ccccc1`, “inactive”. Regarding `O=C(O)c1ccccc1[N+](=O)[O-]`, the result was inactive. Consider `Cc1ccco1`, for which the outcome was inactive. Then `Cc1ccccc1C(N)=O`, with “inactive”. On to `BrC/C=C/CBr`, for which the outcome was inactive. `Cc1cccc(C)c1O`: the outcome was inactive. Take `CCOc1cc(OCC)c(C(C)=O)cc1OCC`: the outcome was inactive.

Consider `O=P(O)(OCc1ccccc1)OCc1ccccc1`, for which the outcome was inactive. Turning to `NC(=O)c1ccccc1[N+](=O)[O-]`, the outcome was inactive. Then `CCCCCCO`, with “inactive”; and `CCc1ccccc1O`, with “inactive”; and `CC(C)N=C=NC(C)C`, with “inactive”. Then `Cc1cccc2ccccc12`, with “inactive”; and `Cc1cscn1`, with “inactive”; and `O=C1CCCCC1`, with “inactive”. With `COC(=O)CS`, the outcome was inactive. The result for `CC(C)(C)OC=O` reads “inactive”. Then `CCC(C)(C)OC`, with “inactive”. The result for `FB(F)F` reads “inactive”; that for `CCCCCCCCC`, “inactive”.

Regarding `C=CCCCCCCC=C`, the outcome was inactive.

`CCN(Cc1ccccc1)c1ccccc1`: the outcome was inactive.

Regarding `CCCCN(CCO)CCCC`, the outcome was inactive.

Regarding `Nc1cccc([N+](=O)[O-])c1`, the result was inactive.

Turning to `O=[N+]([O-])c1ccc2nc[nH]c2c1`, the outcome was inactive.

Turning to `C=Cc1ccccn1`, the outcome was inactive. Then `Nc1ccc(Cl)cc1[N+](=O)[O-]`, with “inactive”; and `CC(C)=C1CCC(C)CC1=O` (stereo not given), with “inactive”. For `O=[N+]([O-])c1cccc(C(F)(F)F)c1`, the outcome was inactive.

`CNc1ccc([N+](=O)[O-])cc1`: the result was inactive. The result for `Cc1cccc([N+](=O)[O-])c1C(=O)O` reads “inactive”.
